Test results taken from PubChem BioAssay AID492998 (Southern Research Specialized Biocontainment Screening …, 2010).
The whole screen tested about 2,300 compounds, of which about 550 (24%) were called active. How the calls were made is not given here. The list is a sample of the results. Potency and affinity values are given separately.

Experiment: Vero E6 cell cytotoxicity, dose response, cytotoxicity control for non-replicating M. tuberculosis project, secondary assay (AID 492998);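 further: 100% = vehicle-treated cells and 0% = background wells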
Conditions: series mostly up to 20 µM; viability: at the top concentration

SMILES	viability
c1ccc(-c2nnc(SCc3cn4ccsc4n3)o2)cc1	92.4% (inactive)
CCS(=O)(=O)c1ncc(Cl)c(C(=O)Nc2ccc(C)cc2)n1	81.6% (inactive)
CCCCn1c(N)c(-c2nc3ccccc3o2)c2c([N+](=O)[O-])nn(CC)c(=O)c21	91.8% (inactive)
CCOC(=O)c1sc(NC(=O)CCN2CC(C)OC(C)C2)c(C(=O)OCC)c1C (stereo not given)	91.1% (inactive)
CCCNC(=O)NC(=O)COc1ccc(-c2ccc(C#N)cc2)cc1	100% (inactive)
Cc1ccc(NCCC(=O)c2cccs2)cc1Cl	99.2% (inactive)
Cc1ccc(Sc2ncccc2N)cc1	89.9% (inactive)
Oc1ccccc1CN1CCCC(N2CCN(c3cccc(C(F)(F)F)c3)CC2)C1 (stereo not given)	81.8% (inactive)
CC(C)c1ccc(/C=N/NC(=O)c2ccccn2)cc1	81.8% (inactive)
Cc1ccnc(NC(=O)CCc2c[nH]c3ccccc23)c1	103% (inactive)
C/C(=N\Nc1ccc(Cl)cc1)c1ccccn1	97.2% (inactive)
O=C(CCc1c[nH]c2ccccc12)Nc1ncccc1O	108% (inactive)
COc1cc(/C=N/NC(=O)c2ccccn2)ccc1OC(=O)c1cccs1	119% (inactive)
COc1ccc2oc(=O)c(/C(C)=N/NC(=O)c3ccncc3)cc2c1	87.7% (inactive)
CC(/C=C\C=C\c1ccccc1)=N\NC(=O)c1cncc(Br)c1	91.5% (inactive)
C/C(=N\Nc1cccc2cccnc12)c1ccccn1	74.1% (inactive)
CCCn1nnnc1NC(=O)COc1ccc(Br)cc1	104% (inactive)
Cc1ccccc1-n1c(C)cc(/C=N/NC(=O)c2ccncc2)c1C	96% (inactive)
O=[N+]([O-])c1ncccc1Oc1nc(-c2cccnc2)nc2ccccc12	97.2% (inactive)
Clc1ccccc1OCc1nnc(-c2ccccc2)o1	100% (inactive)
CCOC(=O)/C=C1\Nc2ccccc2OC1=O	81.8% (inactive)
N=c1oc2ccccc2cc1C(=O)Nc1ccccc1	91.1% (inactive)
N#CC(C(=O)Nc1ccccc1)=C1Nc2ccccc2N1	101% (inactive)
Cc1ccc(OC(=O)c2ccc(Br)o2)cc1	98.4% (inactive)

SMILES	viability
CCC(=O)c1ccc(OCC(=O)OCC(=O)c2cc(C)n(C3CC3)c2C)cc1	97.4% (inactive)
CC(C)(C)NCc1cc(Br)ccc1OCc1cccs1	108% (inactive)
O=C(OCC(=O)N1CCN(c2ccccc2)CC1)c1cnc(Cl)c(Cl)c1	88.3% (inactive)
O=C(NCc1ccco1)c1nc2ccccc2s1	96.5% (inactive)
O=C1CC(N2CCN(c3ccccc3)CC2)C(=O)N1CCc1ccccc1 (stereo not given)	102% (inactive)
COC(=O)COc1ccc(-c2ccccc2)cc1C=O	99.3% (inactive)
CC(C)(O)C#Cc1ccc(C(=O)Nc2ccc3c(c2)OCO3)s1	99.3% (inactive)
N/N=C(/Cc1nc2ccccc2[nH]1)c1ccc([N+](=O)[O-])cc1	106% (inactive)
O=C(Nc1nc2ccccc2[nH]1)c1cccc([N+](=O)[O-])c1	98.3% (inactive)
O=[N+]([O-])c1ccc2nc(SCc3cn4ccccc4n3)[nH]c2c1	101% (inactive)
C#CCSc1nnc(-c2ccc([N+](=O)[O-])cc2)o1	100% (inactive)
CC1(C)CC(=O)C(C2NCCc3ccccc32)=C(O)C1 (stereo not given)	98.2% (inactive)
CCCOc1ccc(N2CC(C(=O)Nc3ccccn3)CC2=O)cc1 (stereo not given)	101% (inactive)
COc1ccc(/C=N/NC(=O)C(=O)NCc2cccnc2)cc1OC	95.2% (inactive)
COc1cc(OC)c2c(OC)cccc2n1	87.2% (inactive)
CC(C)(C)Sc1ccc2nc3c(n2c1)CCCC3	85.1% (inactive)
CC(/C=C/c1ccc2c(c1)OCO2)=N/NC(=O)C1COc2ccccc2O1 (stereo not given)	95.2% (inactive)
CCOC(=O)Cn1nc(/C=C/c2ccccc2)ccc1=O	95.6% (inactive)
CCOc1cccc2cc(C(=O)NC(C)c3ccccc3)c(=N)oc12 (stereo not given)	78.5% (inactive)
O=C(N/N=C/c1ccc(O)cc1)c1cccc(C(F)(F)F)c1	95.3% (inactive)
O=C(Nc1nnc(C2=COCCO2)o1)c1cccc(C(F)(F)F)c1	78.5% (inactive)
Nc1ccccc1Nc1ccccc1	83.5% (inactive)
CCCCCCOC(=O)C(C#N)c1nc2ccccc2nc1N1CCN(CC)CC1 (stereo not given)	77% (inactive)
CCCn1c(O)c(N=NC(=O)c2ccco2)c2ccccc21	71.6% (inactive)

SMILES	viability
CCc1ccc(N2C(=O)CC(N3CCC(C(=O)OC)CC3)C2=O)cc1 (stereo not given)	94.7% (inactive)
O=C(NCCc1c[nH]c2ccccc12)c1cc2ccccc2oc1=O	96.7% (inactive)
O=C(CNC(=O)c1ccccc1)OC1CCCCC1	93.4% (inactive)
Cc1cc(C)cc(OCC(=O)N/N=C/c2ccc([N+](=O)[O-])o2)c1	92.1% (inactive)
CCCCCCCC(=O)N/N=C/c1ccc([N+](=O)[O-])o1	100% (inactive)
O=C(CCSc1nnc(-c2ccccc2)o1)N1CCOCC1	101% (inactive)
Cc1cc(C)n2nc(N)c(N=Nc3ccccc3)c2n1	87.8% (inactive)
CCC(C)n1nnc2c(=O)oc3ccccc3c21 (stereo not given)	106% (inactive)
CCOc1ccc(NC(=O)COC(=O)C2(C)CC2(Cl)Cl)c([N+](=O)[O-])c1 (stereo not given)	93.8% (inactive)
N#Cc1cc(N)ccc1-n1cccc1	95.4% (inactive)
N/C(=N\OC(=O)CC1CCCCC1)c1ccncc1	90.3% (inactive)
CC(C)CN1C(=O)CC(Sc2ccccc2C(=O)O)C1=O (stereo not given)	98.9% (inactive)
O=C1CC(N2CCC(c3nc4ccccc4o3)CC2)C(=O)N1 (stereo not given)	97.8% (inactive)
COc1ccccc1NC(=O)CCN1CCN(c2ccc(Cl)cc2)CC1	108% (inactive)
CC(C)n1c(=S)[nH]c2ccccc2c1=O	93.2% (inactive)
Cc1ccc(C(=O)N/N=C/C=C/c2ccccc2)cc1	112% (inactive)
Cc1ccc(C(=O)N/N=C\c2ccc[nH]2)cn1	106% (inactive)
O=C(N/N=C/c1ccc(Br)s1)c1cccnc1	102% (inactive)
Cc1ccc(C(=O)N/N=C\c2ccc(-c3ccc(Cl)cc3)o2)cn1	70.7% (inactive)
O=C(N/N=C/c1ccc([N+](=O)[O-])s1)c1ccccc1	80.4% (inactive)
Cn1cccc1/C=N/NC(=O)c1ccncc1	99.6% (inactive)
COc1cccc(-c2nc(C=O)cs2)c1	87.1% (inactive)
CCCOc1ccc(N2C(=O)CC(N3CCCC(C(=O)N4CCCC4)C3)C2=O)cc1 (stereo not given)	112% (inactive)
COC(=O)CN(C#N)c1nc(SC)nc(N(C)C)n1	105% (inactive)

SMILES	viability
CC(C)C[C@H]1CN=C(Nc2ccccc2)N1CCCC1CCCCC1	78% (inactive)
CCSc1nc(O)c(C2OC(=O)c3c2ccc(OC)c3OC)c(=O)n1-c1ccccc1 (stereo not given)	103% (inactive)
CCOc1cccc2cc(C(=O)Nc3nccs3)c(=O)oc12	104% (inactive)
O=C(CN1CCC(NC(=O)c2cccc(F)c2)CC1)Nc1ccc(Br)cc1	96.5% (inactive)
Cc1onc(-c2ccccc2)c1C(=O)Nc1nnc(COc2ccc(Cl)cc2)s1	90.6% (inactive)
O=C(N/N=C/c1ccc(Br)s1)c1ccncc1	92.6% (inactive)
Cc1ccc(/C=N/NC(=O)c2ccncc2)s1	107% (inactive)
CC(=O)N1N=C(c2ccccc2)OC1c1ccc([N+](=O)[O-])s1 (stereo not given)	90.7% (inactive)
O=C(Nc1ccccc1)c1cc2ccccc2o1	82.4% (inactive)
CN(C)Cc1ccccc1Sc1ccc(Br)cc1	95.5% (inactive)
CC(C)(NO)/C(=N\O)c1ccccc1	96.7% (inactive)
CCCOC(=O)c1ccc(-c2ccc(C=O)o2)cc1	113% (inactive)
Cc1ccc2nc3c(c(N)c2c1)CCN3c1ccccc1	90.1% (inactive)
C=C(C)C1Cc2c(C)nn(-c3nc(C)cc(C)n3)c2C1 (stereo not given)	79% (inactive)
CCc1nnc(N/N=C/c2ccc(-c3ccc([N+](=O)[O-])cc3)o2)n1N	96% (inactive)
Cc1cccc(NC(=O)COC(=O)c2cc3ccccc3oc2=O)c1	111% (inactive)
CCOc1cccc2cc(C(=O)NCc3ccccc3)c(=N)oc12	103% (inactive)
Cc1ccc(N=Nc2c(C)[nH]n(C(N)=S)c2=O)cc1C	88.3% (inactive)
COc1cccc(NC(=O)c2ccc(-c3ccc([N+](=O)[O-])cc3)o2)c1	95.5% (inactive)
O=C(c1ccc(-c2ccc([N+](=O)[O-])cc2)o1)N1CCN(S(=O)(=O)c2cccs2)CC1	94% (inactive)
COc1ccccc1C(=O)OCC(=O)Nc1ccc(Cl)cn1	103% (inactive)
CC(C)(C)NC(=O)c1ccc(NC(=O)c2ccccc2-c2ccccc2C(=O)O)cc1	115% (inactive)
CN1CCC(O)(c2ccc(Cl)cc2)C(C(=O)c2ccc(Cl)cc2)C1 (stereo not given)	89.6% (inactive)
Cc1nnc(NC(=O)c2ccc3ccccc3c2)o1	85.7% (inactive)

SMILES	viability
N/C(=N/OC(=O)c1ccc(Cl)cc1)c1ncc([N+](=O)[O-])s1	92.4% (inactive)
Cc1nc(Cl)nc(N(C)c2ccccc2)c1[N+](=O)[O-]	94.6% (inactive)
O=C(Cn1cc([N+](=O)[O-])nc1[N+](=O)[O-])N1CCN(c2ccccc2)CC1	87.2% (inactive)
Cc1cc(C=C2C(=O)NC(=S)NC2=O)c(C)n1C1CCCC1	85.3% (inactive)
CSc1nc2ccc(NC(=O)C3CC(=O)N(Cc4ccccc4)C3)cc2s1 (stereo not given)	91.2% (inactive)
CC1CCN(CCc2nc3cc(NC(=O)COc4ccc(Cl)cc4)ccc3n2C)CC1	73.4% (inactive)
NC(=S)n1[nH]c(-c2ccc([N+](=O)[O-])cc2)c(N=Nc2ccc(O)cc2)c1=O	89.5% (inactive)
COC(=O)c1ccc(CSc2nnc(-c3ccncc3)o2)o1	92.3% (inactive)
CCOC(=O)COc1ccc(/C=C2\NC(=S)N(CC)C2=O)cc1	105% (inactive)
FC(F)(F)c1ccc(NCCc2ccccc2)nc1	101% (inactive)
O=C(COc1ccc(F)cc1)N/N=C/c1cccc2cccnc12	90.9% (inactive)
O=C1/C(=C/c2cccs2)COc2ccccc21	92.1% (inactive)
Brc1ccc(OCCCCN2CCCCC2)cc1	96.6% (inactive)
Cc1occc1C(=O)N/N=C/C(Br)=C\c1ccccc1	82.9% (inactive)
O=C(CN1CCCCC1)Nc1nnc(-c2ccc([N+](=O)[O-])cc2)s1	98% (inactive)
N#Cc1nc(-c2cccs2)oc1NCCc1ccccc1	104% (inactive)
COc1cc(N=c2ssnc2Cl)cc(OC)c1OC	83.2% (inactive)
O=C1Nc2cc(C(=O)NCCCN3CCOCC3)ccc2S/C1=C/c1cccc(Cl)c1	84.8% (inactive)
N=c1n(CCN2CCCCC2)c2ccccc2n1CC(=O)c1ccc(Cl)c(Cl)c1	72% (inactive)
COCCOC(=O)c1c(C)oc2ccc(OC(=O)c3ccco3)cc12	96.6% (inactive)
O=C(Nc1ncc(Cc2ccccc2)s1)C1=NCCN1	84.7% (inactive)
OCC#CCSc1nnc(-c2ccc(Br)cc2)o1	90.3% (inactive)
CCN(CC)c1ccc2c(c1)oc(=O)c1c(Cl)cc(=O)oc12	98.1% (inactive)
CN(CCOCCOc1ccc(F)cc1)Cc1ccccc1	81.2% (inactive)
